High-throughput results (PubChem BioAssay)
In the library only some 12% were active in any assay of this set; here they are far more common.
CHX counter: affects cycloheximide protein synthesis inhibition readout, counter-screen. cell reporter, cycloheximide protein synthesis inhibition counterscreen. max response, %. 300,000 compounds, 12% hits; in the data active = max response mostly above about 13%, no sharp cut-off; inactive = mostly below about 14%; note: read at 38.3 µM for the half of the compounds with a filed dose; 0% is about no effect
FMDV antiviral: antivirals against foot and mouth disease virus | FMDV antiviral cell-based qHTS | Potency, µM (series often up to 57.9 µM), inactives show at the highest dose activity change, negative = inhibition, most hits filed as inhibitors | 410,000 compounds, 1.2% hits | AID 1159524; calls by dose curve; tested in HEK293T cells; note: read-out not given here; potency is the fitted concentration of half-maximal effect; % is set by controls: 0 for no effect and ±100 for the full control effect; nearly all actives have a fitted effect of over 45% in size
Sm TGR inh: inhibitors of Schistosoma mansoni thioredoxin glutathione reductase. AID 485364. Potency, µM (titrated, usually from 114 µM), inactives show at the highest dose activity change, negative = inhibition, hits mostly inhibitors. 360,000 compounds, 3% hits. Q962Y6. purified TGR, DTNB reduction, TNB absorbance 405 nm; active = well fitted inhibition curve with a large enough effect; inconclusive = small, poorly fitted or top-dose-only effect; inactive = no such curve, though single readings can be large or run the other way; note: potency is the fitted concentration of half-maximal effect; % is set by controls: 0 for no effect and ±100 for the full control effect; nearly all actives have a fitted effect of over 60% in size
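Kinetic colorimetric format: TGR-catalysed, NADPH-driven DTNB reduction monitored via TNB absorbance. Enzyme dispensed at 20 nM; compound exposure 15 min at room temperature before reaction start.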
Shiga inhibitor: Shiga toxin inhibition | AID 2315 | inhibition, % at 38.7 µM | Vero cells, Shiga toxin protein synthesis inhibition reporter | 290,000 compounds, 9.2% hits; in the data active = inhibition mostly above about 28%, no sharp cut-off; inactive = mostly below about 43%; note: 0% is about no effect
Numbers without * were called inactive; i = inactive; ? = inconclusive; . = no result given; + = active, no number; ! = not active in a repeat.

SMILES	CHX counter	FMDV antiviral	Sm TGR inh	Shiga inhibitor
COCCN(C(=O)C(C)C)c1nnc(-c2ccc(C)cc2)s1	29	24%	0%	83*
CCOc1cccc(N2C(=O)CC(N3CCC(C(N)=O)(N4CCCCC4)CC3)C2=O)c1 (centres undefined)	-4	9%	45µM*	-11
O=C(Nc1ccc(Nc2ccccc2)cc1)c1cccc(F)c1	36*	22%	0%	117*
CC(=O)Oc1c(Cl)cc(Cl)cc1/C=C/c1ccc2ccccc2n1	-3	18%	8%	10
CCOC(=O)COc1ccc(CC)cc1C(=O)c1ccn2nc(-c3ccccc3)cc2n1	.	-22%	-9%	.
CCc1ccccc1NC(=O)CN1C(=O)c2cccnc2Oc2ccc(Cl)cc21	.	0%	-18%	.
CNc1sc(C(=O)c2cccs2)c(N)c1-c1nc2ccccc2s1	40*	0%	2%	176*
O=C(Nc1cc2c(oc1=O)CCCC2=O)c1cccc(Cl)c1	15	29%	1%	61*
Clc1ccc2nc(N3CCCCC3)[nH]c2c1	37*	0%	9%	80*
CCN(CC)CCNC(=O)c1ccc(-c2nc(CS(=O)(=O)c3ccc(C)cc3)c(C)o2)cc1	.	-11%	1%	.
COc1ccc(NC2=CC(=O)CC(c3ccccc3)C2)c(OC)c1 (centres undefined)	37*	.	3%	28
COc1ccc(-c2nc3ccccc3n2Cc2ccc(C)cc2)cc1	42*	10%	?	44*
COc1ccc2c(=O)c3c(=O)n(Cc4ccco4)c(-c4ccc(C)cc4)nc3oc2c1	-1	?	32µM*	32
Cc1ccc2nc(NC(=O)CSCC(=O)OCC(=O)c3ccc(Br)cc3)sc2c1	15*	7.9µM*	-33%	46
Fc1cc(Br)ccc1NC(=S)NCCc1ccccc1	46*	.	1%	139*
COCCNC(=O)c1ccc(-n2c(-c3ccccc3)cc3c2CCCCC3)cc1	.	17%	30%	.
CCc1cccc2c(C(=O)COC(=O)c3ccc(O)cc3)c[nH]c12	37*	-3%	-10%	53*
CCC(C(=O)NCc1ccccc1OC)n1nc(C)n2c(cc3sccc32)c1=O (centres undefined)	.	0%	5%	.
COc1cc2c(cc1OC)C1O[C@](CCCCN3C(=O)c4ccccc4C3=O)(C2)Oc2cc(C)n(Cc3ccccc3)c(=O)c21	-3	.	?	i
O=C(Nc1cccc(Cl)c1)Nc1ccccc1C(=O)O	24*	-6%	-1%	47*
CC(=O)Oc1ccc(-c2ccc(C(=O)Nc3cccc(S(=O)(=O)N4CCOCC4)c3)cc2)cc1	9.4*	?	5%	30
COc1ccc(-n2ncc(C(=O)N3CCN(C(=O)c4ccco4)CC3)c2C2CCN(C(=O)OC(C)(C)C)CC2)cc1	.	14%	4%	.
Cc1cnc(C(=O)Nc2ccc(N3CCOCC3)cc2)cn1	22*	70%	-3%	66*
Cc1cccc(C2=NN(c3ccccc3)[C@H](CO)[C@H]2C)c1	22	.	.	+
Cc1nnc(NC(=O)CSc2nc3c([nH]c4ccccc43)c(=O)n2-c2ccc(Cl)cc2)s1	.	-28%	0%	.
SMILES	CHX counter	FMDV antiviral	Sm TGR inh	Shiga inhibitor
NC(=O)CSc1nc(N)c2c3c(sc2n1)CCCCC3	21*	24%	-1%	39
COC(=O)c1ccc(-n2ccnc2)cc1	11	-8%	0%	-12
CCCCCCSc1cc(-c2nc3ccc(C)cn3c2NCc2ccccc2)ccc1OC	.	40µM*!	4%	.
CCCCOc1ccc(C(=O)NCCc2sc3nc(-c4ccc(OC)cc4)nn3c2C)cc1	.	-10%	9%	.
O=c1c2oc3ccccc3c2n(Cc2ccccc2Cl)c(=O)n1Cc1ccc2c(c1)OCO2	.	-6%	-8%	.
CC(=O)c1ccc(N/C=C/C(=O)c2ccc(Br)cc2)cc1	11*	54%	16%	22*
Cn1ncc2c(NCc3ccc(Cl)cc3)ncnc21	.	-21%	14%	.
CCCc1cc(NCCCN(C)C)n2c(nc3ccccc32)c1C#N	-4	-20%	40µM*	-4
N#Cc1cccc(-n2c(-c3ccccc3)nnc2-c2ccccc2)c1C#N	19*	-3%	11%	24
COc1cccc(C2=N/C(=C\N(C)C)C(=O)O2)c1	34*	33%	1%	94
CSc1ccc(C(=O)Nc2ccc(-c3nc4ccccc4s3)c(O)c2)cc1	.	20%	12%	.
CCOC(=O)c1ccc(NC(=O)CSc2nc3ccccc3c(=O)n2CCNC(C)=O)cc1	.	-9%	6%	.
CC1CCC(NC(=O)c2ccc3c(c2)N(Cc2ccccc2F)C(=O)c2ccccc2S3)CC1 (centres undefined)	.	29%	3%	.
CC1(C)CC(=O)c2cc(-c3nc(-c4ccccc4)cs3)c(=O)[nH]c2C1	.	6%	0%	.
CCSc1nnc(C(C)NC(=O)c2ccc(OC)cc2)n1C (centres undefined)	.	-6%	.	.
COc1ccccc1C(=O)NNC(=O)c1cccc([N+](=O)[O-])c1	32*	0%	.	61*
Cc1ccccc1NC(=O)Cn1nc(C(=O)O)c2ccccc2c1=O	-6	4%	2%	-6
Cc1cccn2c(=O)c(/C=C(\C#N)c3nc4ccccc4s3)c(Oc3ccc(Br)cc3)nc12	.	-10%	-10%	.
Cc1csc(NC(=O)C2CC(=O)N(c3ccc4c(c3)OCCO4)C2)n1 (centres undefined)	.	4%	-3%	.
Cc1nc2c(N=Nc3ccccc3F)c(N)nn2c(N)c1C#N	16*	-3%	.	8
Cc1ccc2c(c1)cc1c(=O)n(Cc3cccc(Cl)c3)nc(C)n12	.	-10%	-12%	.
O=C(Nc1ccc2c(c1)OCCO2)NC12CC3CC(CC(C3)C1)C2	49*	37%	-6%	108*
Cc1ccccc1OCCN1C(=O)c2ccccc2C1=O	47*	.	14%	154*
CN(C)S(=O)(=O)c1ccc(Nc2ccc(-c3ccc4c(c3)OCCO4)nn2)cc1	-2	.	14%	25
CCn1c(SCC(=O)Nc2nccs2)nnc1-c1ccc(C)cc1	-2	-4%	-18%	18
SMILES	CHX counter	FMDV antiviral	Sm TGR inh	Shiga inhibitor
CCC(=O)N(Cc1ccco1)c1nc(-c2ccc(OC)cc2)cs1	-2	-3%	-25%	45
O=C1NC(=S)N(c2ccccc2)C(=O)/C1=C/c1ccco1	1	35µM*	14µM*	.
C/C(=N/NS(=O)(=O)c1ccc(C)cc1)c1ccc2c(c1)OCO2	-2	30%	-13%	-6
Cn1cccc1/C=N/NC(=O)c1ccncc1	3	24%	1%	-7
COCCCNC(=O)c1nn(-c2ccc(C)cc2)c(=O)n(C)c1=O	.	-15%	3%	.
O=C(OCc1ccccc1F)c1ccc(-c2nnn(Cc3ccccc3)n2)cc1	.	-3%	-10%	.
Cc1cc(C)c(NC(=O)Cn2c(=O)n(CCC(=O)NCc3ccccc3Cl)c(=O)c3sccc32)c(C)c1	.	4%	-1%	.
Cc1ccc(OCc2nc(-c3ccccn3)no2)cc1	29*	.	1%	43
CC(/C=C/c1ccccc1F)=N\NC(=O)c1cccc(F)c1	46*	-11%	-9%	65*
C/C(=N\NC(=S)NCCc1ccccc1)c1cccc(Br)c1	1	13%	-11%	13
CCCCN=C(C)c1c(O)c2ccccc2oc1=O	32*	10%	-23%	65
COC(=O)c1ccc(NC(=S)NCc2ccco2)cc1	12	39%	?	29
O=C1Nc2ccccc2/C1=N\N=C\c1ccc(O)c(O)c1	9	-13%	-25%	5
